High-throughput results as filed in PubChem.
HT1080-NT tox – kills 2HG-producing HT-1080-NT fibrosarcoma cells; HT-1080-NT fibrosarcoma viability, CellTiter-Glo ATP luminescence, 48 h; Potency, µM (titrated, usually from 46.1 µM), usual class: cytotoxic; 1.6% of 360,000 active;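 also: NT is the 2HG producing partner of a matched IDH1 knockdown line; nearly all actives have a fitted effect of over 55% in size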
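Read-out is CellTiter-Glo luminescence after 10 minutes at room temperature, following 48 hours' compound treatment of HT-1080-NT cells (750 cells/well, RPMI, 5% FBS, 37 degrees C).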
HT1080 IDH1KD tx – kills HT-1080 cells with IDH1 knockdown; HT-1080 IDH1 knockdown viability, ATP luminescence, 48 h; Potency, µM (highest dose often 46.1 µM), most hits filed as cytotoxic; 2% of 360,000 active
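Using the IDH1-knockdown HT-1080 line run in the same batch and compound series as the NT line, viability after 48 h at 37 °C was determined by CellTiter-Glo luminescence and expressed as % activity.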
KB-V1 MDR tox – kills drug-selected multidrug resistant KB-V1 cells. KB-V1 MDR cells viability, CellTiter-Glo, 72 h. Potency, µM (top dose mostly 46.1 µM), actives largely listed as cytotoxic. 3.4% of 400,000 active. AID 1347076; also: nearly all actives have a fitted effect of over 60% in size
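Luminescent ATP read-out (CellTiter-Glo, 10 min) measures survival of drug-selected KB-V1 MDR cells after 72 h, 37 degrees C compound exposure. Medium: phenol-red-free DMEM, 10% FBS. Values from fitted concentration-response curves.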
KB-3-1 tox – KB-3-1 parental cell cytotoxicity. 1.4% of 400,000 active. Potency, µM (series often up to 46.1 µM), most hits filed as cytotoxic. KB-3-1 viability, CellTiter-Glo ATP luminescence, 72 h. AID 1347075; also: nearly all actives have a fitted effect of over 60% in size
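KB-3-1 parental drug-naive adenocarcinoma cells in DMEM/10% FBS, incubated 72 h at 37 C with pin-transferred compounds across a concentration series. Viability by CellTiter-Glo luminescence; concentration-response curves fitted after normalization.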
SW480 rereplic – DNA re-replication induction in SW480 cells; SW480 DNA re-replication, Hoechst DNA content imaging, 48 h; AID 624297; Potency, µM (doses to about 46.1 µM), hits mostly activators; 1.8% of 340,000 active; also: nearly all actives have a fitted effect of over 55% in size
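250 cells/well; 23 nL cpd via pin tool; 48 hr, 37 C, 5% CO2; Hoechst 40 min; imager read of total nuclear intensity, ex 405/em 500-530 nm.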
MCF10A rereplic – DNA re-replication induction in MCF 10a cells | MCF 10A DNA re-replication, Hoechst nuclear intensity, 48 h | Potency, µM (top dose mostly 46.1 µM), most hits filed as activators | 2.9% of 350,000 active | AID 624296; also: nearly all actives have a fitted effect of over 50% in size
Of the large screens only hits and unclear results are named; the others gave an inactive call. Rows were chosen to be rich in hits. Some 8% of all compounds tested hit in one or more screens of this group. Calls follow the shape of the dose curve; as a rule, active = well fitted curve in the direction sought with a large enough effect; inconclusive = small, poorly fitted or top-dose-only effect, or another doubt; inactive = no such curve, though single readings can be large; an effect the other way counts as inactive or inconclusive.

CC(NC(=O)C1CCCN1C(=O)c1cccs1)c1ccc(Cl)cc1Cl (stereo not given)	none (no result: SW480 rereplic, MCF10A rereplic)
O=C(CC(=O)c1ccccc1)Nc1ccccn1	none
CC(C)CN1C(=O)c2ccc(NC(=O)c3ccco3)cc2C1=O	none
CC(C)CCN1C(=O)CCC1(C)C(=O)NC1CCCCCCC1 (stereo not given)	none
CCN(CC)CCn1nc(C)nc1-c1ccccc1O	KB-V1 MDR tox inconclusive
CCN(CC)c1nc2c(S(=O)(=O)c3ccc(C)cc3)nnn2c2ccsc12	none (no result: HT1080-NT tox, HT1080 IDH1KD tx, SW480 rereplic, MCF10A rereplic)
c1ccc(CCN=C2CCCc3c2[nH]c2ccccc32)cc1	KB-V1 MDR tox inconclusive, KB-3-1 tox 13µM
Cc1c(C(=O)C(=O)N2c3ccccc3CC2C)c2ccccc2n1C (stereo not given)	HT1080-NT tox inconclusive, HT1080 IDH1KD tx inconclusive, KB-V1 MDR tox 21µM, KB-3-1 tox 23µM, SW480 rereplic inconclusive, MCF10A rereplic inconclusive
O=C(C1CCN(c2ncnc3c2nc2n3CCCCC2)CC1)N1CCN(c2cccc(Cl)c2)CC1	HT1080-NT tox inconclusive, KB-3-1 tox inconclusive
O=C1c2cccc(OCC(=O)N3CCCc4ccccc43)c2CCN1Cc1ccc(Br)cc1	HT1080 IDH1KD tx inconclusive, KB-V1 MDR tox 18µM, KB-3-1 tox 18µM, SW480 rereplic inconclusive, MCF10A rereplic inconclusive
CN=c1scc(-c2cccs2)n1/N=C/c1ccccc1O	HT1080-NT tox inconclusive, HT1080 IDH1KD tx inconclusive, KB-V1 MDR tox inconclusive, KB-3-1 tox inconclusive, MCF10A rereplic 14.6µM
CN(C)c1nc(C(=O)NN)nc(N(C)C)n1	MCF10A rereplic 3.66µM
CCNC(=O)c1c(NC(C)=O)sc2c1CCCC2	none
Cc1cc(-c2ccccc2)n(-c2cc(N/N=C/c3ccccc3O)ncn2)n1	HT1080-NT tox inconclusive, HT1080 IDH1KD tx 1.03µM, KB-V1 MDR tox 0.82µM, KB-3-1 tox inconclusive, SW480 rereplic inconclusive, MCF10A rereplic 2.06µM
C=CCN(CC=C)Cc1cc(=O)oc2ccc3ccccc3c12	HT1080-NT tox inconclusive, HT1080 IDH1KD tx inconclusive, KB-3-1 tox inconclusive (no result: SW480 rereplic, MCF10A rereplic)
Cc1ccc(NS(=O)(=O)c2cc3c4c(cccc4c2)C(=O)NC3=O)cc1C	HT1080-NT tox 7.3µM, HT1080 IDH1KD tx 5.2µM, KB-V1 MDR tox inconclusive, KB-3-1 tox 15µM, MCF10A rereplic 15µM
CC(C)Nc1ccccc1	none
CCOc1ccccc1NC(=O)c1ccccc1-c1ccccc1	SW480 rereplic inconclusive
O=C(NC1CCCCC1)c1cc2ccccc2cc1O	KB-3-1 tox inconclusive, SW480 rereplic 18.4µM
COc1ccc(-c2ccnc(-c3ccc(OCCCF)cc3)n2)cc1	KB-V1 MDR tox inconclusive, KB-3-1 tox inconclusive, SW480 rereplic inconclusive, MCF10A rereplic 15µM
Nc1nc2c(ncn2-c2ccccc2)c(=O)[nH]1	none
COc1cc(/C=C/[N+](=O)[O-])ccc1OCc1cccc(C(=O)O)c1	HT1080-NT tox inconclusive, HT1080 IDH1KD tx inconclusive, SW480 rereplic inconclusive, MCF10A rereplic 10µM
Cc1ccccc1CN1CCc2c(OCC(=O)N3CCCCC3)cccc2C1=O	KB-V1 MDR tox inconclusive, MCF10A rereplic inconclusive
Cc1c(CN(C)C)c2c(n1Cc1ccccc1)C(=O)c1ccccc1-2	HT1080-NT tox 23.1µM, HT1080 IDH1KD tx 16.4µM, KB-V1 MDR tox inconclusive, KB-3-1 tox inconclusive
COc1ccc(NC(=O)CN(C)CC(=O)c2c(C)[nH]c3ccccc23)cc1	KB-V1 MDR tox 7.31µM, MCF10A rereplic inconclusive
CCCC(C)NC(=O)C1c2ccccc2Oc2ccccc21 (stereo not given)	none
